Sm TGR block – blocks Schistosoma mansoni thioredoxin glutathione reductase. Q962Y6. purified TGR, DTNB reduction, TNB absorbance 405 nm. Potency, µM (series often up to 114 µM), actives largely listed as inhibitors. 360,000 compounds, 3% hits; further: nearly all actives have a fitted effect of over 60% in size
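TGR 20 nM + NADPH 100 uM (dispensed conc.), cpd preinc 15 min RT; start with NADPH (500 uM addition) then DTNB (15 mM addition). Kinetic TNB absorbance, 405 nm filter. Four-parameter Hill fit across titration.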
Pf growth 96h – inhibits malaria parasite growth, 96 h | Potency, µM (highest dose often 28.7 µM), most hits filed as inhibitors | 320,000 compounds, 6.9% hits | AID 504834 | P. falciparum luciferase reporter growth, 96 h
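Luminescence readout: decreased luciferase signal marks inhibited growth of reporter-expressing P. falciparum in infected red cells (2% hematocrit, 0.05% parasitemia final), exposed to compound two generations (96 h, 37 C, 5% CO2).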
HCMV antiviral – inhibitors of human cytomegalovirus. HFF cells, HCMV-luciferase reporter, 72 h; hits give low values. activity change, negative = inhibition, % at 57.5 µM. 410,000 compounds, 4.5% hits; in the data active means activity change below about -60%; inconclusive means no clear call, values can overlap the other calls; inactive means above about -39%
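Two compound doses tested in HFFs infected with HCMV-luciferase, MOI 1 PFU/cell, 72 h at 37C. Lysate luminescence read with OneGlo; data normalized against buffer-only and 10uM Salinomycin inhibitor controls.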
FBPA Giardia inh – inhibitors of Giardia lamblia fructose-1,6-bisphosphate aldolase; purified Giardia FBPA; Potency, µM (titrated, usually from 59.6 µM), most hits filed as inhibitors; 290,000 compounds, 0.71% hits; AID 2451; further: nearly all actives have a fitted effect of over 55% in size
Target sequence (A8B2U2 whole entry, looked up): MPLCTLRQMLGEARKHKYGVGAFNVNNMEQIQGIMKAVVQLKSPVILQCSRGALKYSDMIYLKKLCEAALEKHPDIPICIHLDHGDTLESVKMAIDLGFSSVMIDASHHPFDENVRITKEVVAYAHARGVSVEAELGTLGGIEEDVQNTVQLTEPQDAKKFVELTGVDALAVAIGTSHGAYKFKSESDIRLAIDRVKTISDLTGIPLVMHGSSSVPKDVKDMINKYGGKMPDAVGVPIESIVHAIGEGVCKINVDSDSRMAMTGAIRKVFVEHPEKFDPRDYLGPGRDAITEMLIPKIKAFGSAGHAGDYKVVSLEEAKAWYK
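Giardia FBPA (40 nM reagent) was preincubated 10 min at RT with compound (up to 57.5 uM final), then substrate plus GAPDH/TPI/NAD/arsenate coupling system with diaphorase/resazurin was added; resorufin fluorescence (525/598 nm) was read after 20 min.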
Pf growth 48h – inhibits P. falciparum growth in the first generation, 48 h | P. falciparum luciferase growth in erythrocytes, 48 h | Potency, µM (top dose mostly 28.7 µM), usual class: inhibitors | 310,000 compounds, 5.9% hits | AID 504832
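A one-generation exposure of luciferase-tagged malaria parasites in RPMI 1640/Albumax erythrocyte culture, 37 C and 5% CO2. Inhibition is inferred from decreased luminescence after adding detection reagent.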
A number is an active result; - = inactive; ? = inconclusive; . = not tested or not shown; [ ] = remark or other dose. Sampled rows, rich in hits. Any-hit rate of the full collection: about 14%. Unless noted, the call rests on the fitted dose curve; in most records, active means well fitted curve in the direction sought with a large enough effect; inconclusive means small, poorly fitted or top-dose-only effect, or another doubt; inactive means no such curve, though single readings can be large; an effect the other way counts as inactive or inconclusive.

SMILES	Sm TGR block	Pf growth 96h	HCMV antiviral	FBPA Giardia inh	Pf growth 48h
O=C(Cc1cccc(NC(=O)C2CCCN(C(=O)CCc3ccccc3)C2)c1)Nc1cccc(C(=O)N2CCCC2)c1 (centres undefined)	-	?	-	.	?
O=C(Nc1ccc(F)cc1)c1sccc1SCc1cccc(C(F)(F)F)c1	-	?	-	-	9.3µM
O=C(c1ccncc1)N1CCC2(CCN(Cc3ccncc3)CC2)CC1	.	.	.	-	.
O=C(O)Cn1nc(-c2ccccc2)ccc1=O	-	3.29µM	-	-	-
COc1ccc(Cc2c(-c3ccc(F)cc3)nc3cc(C)c(Br)c(C)n23)c(C)c1	.	.	-	.	.
CCOc1ccccc1CNC(=O)Cn1nc(N2CCN(c3ccccc3)CC2)ccc1=O	-	.	-	.	.
COc1ccc(CNC(=O)C2CC(=O)N(C3CCCC3)C2)cc1 (centres undefined)	-	-	-	.	-
O=C(c1nn2c(C(F)(F)F)cc(-c3ccccc3)nc2c1Cl)N1CCN2CCCC2C1 (centres undefined)	-	?	-61.3	-	?
CCCC[C@]12Cc3cc(OC)c(OC)cc3C(O1)c1c(cc(-c3ccccc3)oc1=O)O2	-[22.9 µM]	1.51µM	.	-[12.9 µM]	?
O=C(NCCSCc1ccco1)Nc1ccccc1	35.5µM	-	-	-	-
O=C(CCCNS(=O)(=O)c1ccc(F)cc1)Nc1ccc(F)cc1	-	-	-	-	-
CCCN(CCC)CCNc1c(NC2CCN(C(=O)OCC)CC2)c(=O)c1=O	-	?	-	-	.
CC(C)CCNC(=O)C(=O)Nc1ccc2c(c1)N(S(=O)(=O)c1cccs1)CCC2	-	?	-	.	5.9µM
COc1ccc(NC(=O)COC(=O)C2CC2)cc1S(=O)(=O)N1CCCCC1	-	?	-	.	13µM
Cc1cc(/C=N/n2c(COc3ccccc3C)nc3ccccc3c2=O)c(O)c([N+](=O)[O-])c1	-	?	-92	-	3.3µM
CCN(Cc1ccccc1)c1ccccc1	.	.	-	.	.
COc1ccccc1CNC(=O)c1cnccn1	-	-	-	-	.
CC1CCN(c2ccc3nnc(CCC(=O)N4CCN(c5ccc(F)cc5)CC4)n3n2)CC1	-	-	?	-	5.22µM
COc1ccccc1C(=O)NNC(=S)NC(=O)c1cc(OC)c(OC)c(OC)c1	-	13.1µM	-	-	-
CN(C)S(=O)(=O)c1cc(NC(=O)CSc2nn(-c3ccc(Cl)cc3)c(=S)s2)ccc1Cl	-	?	-85	-	?
O=C(/C=C\c1ccc(O)c(O)c1)O[C@@H]1C[C@](O)(C(=O)O)C[C@@H](O)[C@@H]1O	.	.	.	-	.
CC(C)(C)c1ccc(C(=O)N2CCNCC2)cc1	-	.	-	-	-
CN(C)S(=O)(=O)c1cccc(NC(=O)CSc2nc3c(cc2C#N)C(=O)CC(C)(C)C3)c1	-	?	-80	-	9.3µM
CC(C)(C)c1ccc(C(=O)O/N=C(\N)c2ccccn2)cc1	-	-	-99	-	?
COc1ccc(C)cc1S(=O)(=O)N1CCC2(CC1)OCCN2S(=O)(=O)c1cccs1	-	?	-	.	?
SMILES	Sm TGR block	Pf growth 96h	HCMV antiviral	FBPA Giardia inh	Pf growth 48h
O=Nc1c(O)n(Cc2ccc(Cl)cc2)c2ccccc12	-	?	-	-	13.1µM
C#CCNC(=O)C[C@@H]1C[C@@]2(C(=O)OC)CC(C)(C)CC=C2N(CCCCCCCC)C1=O	.	.	-	.	.
OC(c1ccc(F)c(F)c1)c1ncc(-c2ccc(Cl)cc2)[nH]1 (centres undefined)	.	.	-64	.	.
COc1cc(/C=C2\SC(=S)N(NS(=O)(=O)c3ccc(C)cc3)C2=O)cc(OC)c1OC	?	?	-	-	4.65µM
COc1ccc(Br)cc1CN(C)C(C)C(=O)Nc1cccc(C(C)=O)c1 (centres undefined)	22µM	?	-	-	?
Cc1cc(CNC(=O)Cc2ccccc2)c2ccccc2n1	-	-	-	-	-
CCCCN1C(=O)C(CC(=O)NCc2ccco2)CC(C(=O)N(CC)CC)=C1C (centres undefined)	.	.	-	.	.
CCCCCCN(C(=O)CCCCCN1C(=O)NC(c2ccc(C3CCCCC3)cc2)C(C(=O)OCc2ccccc2)=C1C)C(C(=O)NCCCC)c1ccc(OCC(=O)OC)c(C(=O)OC)c1 (centres undefined)	-	2.08µM	-	-	2.94µM
CCCCCCSc1ccc([C@H]2N[C@@](CC(C)C)(C(=O)OC)[C@H]3C(=O)N(C)C(=O)[C@@H]23)cc1	-	?	-	.	?
Cc1cc(NC(=O)c2ccco2)c(=O)n(Cc2cccc(C(F)(F)F)c2)c1	-	-	-	-	-
Cc1cccn2c(=O)c3c(nc12)N1CCCCCC1C1(C3)C(=O)N(C)C(=O)N(C)C1=O (centres undefined)	-	2.62µM	-	-	?
CCCCc1c(C)nc(Nc2ccc(OC)cc2)[nH]c1=O	-	-	-	-	-
COc1ccccc1CN(Cc1cc2cc3c(cc2[nH]c1=O)OCCO3)Cc1nnnn1Cc1ccco1	?	1.04µM	-	-	?
O=C(NCC(c1cccs1)S(=O)(=O)c1cccs1)c1c(F)cccc1F (centres undefined)	?	.	-	.	.
O=C(O)c1ccc(NS(=O)(=O)c2ccc3c(c2)C2C=CCC2C(c2ccccc2F)N3)cc1 (centres undefined)	28µM	?	-	-	-
O=C(NC(c1ccccc1)c1cnccn1)C1CCN(CCOc2ccc(Cl)cc2Cl)CC1 (centres undefined)	.	.	-	.	.
Cc1ccc2nc3c(cc2c1)CC1(C(=O)N(C)C(=O)N(C)C1=O)C1CCCCN31 (centres undefined)	-	.	-	-	-
O=C(Nc1ccc(Cl)cc1)c1ccc2c(c1)N(Cc1ccccc1)C(=O)c1ccccc1S2(=O)=O	-	.	-	.	.
Cc1ccc(-n2nc(C)c(C(=O)NCCCN3CCN(c4ccc(F)cc4)CC3)c2-n2cccc2)cc1	-	.	-70.1	.	.
CCc1nc(-c2ccc(OC)c(OC)c2)cc2cc(OC)c(OC)cc12	-	9.3µM	-	-	-
O=C(c1ccc2c(c1)N(Cc1ccc(F)cc1Cl)C(=O)c1ccccc1S2)N1CCC2(CC1)OCCO2	-	.	-68	.	.
Cc1nc(CSc2ccc(Cl)cc2)cc(N2CCOCC2)n1	-	7.4µM	-	-	-
Cc1cc(C(=O)CSc2nnc(N)s2)c(C)n1CCc1ccc(F)cc1	-	?	-	-	-
CN(C)/C(CN1CCN(C=O)CC1)=C1\N=C(c2ccccc2)OC1=O	-	-	-60.5	-	-
CCOC(=O)c1c(-c2ccccc2)oc2ccc(NS(=O)(=O)c3ccc(C)cc3)cc12	-	.	-	.	.
O=C(Nc1nc2ccccc2n1CCN1CCCCC1)c1ccco1	-	?	-	-	-
